# Assay: EMT-state selective cytotoxicity in co-culture – imaging, PC-3E GFP, TEM4-18 mCherry, primary screen (AID 1345086);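 also: cells exposed to compound for 72 h before imaging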
# Conditions: PC-3E GFP / TEM4-18 mCherry co-culture, imaging cell counts; measured here: epithelial PC-3E GFP cell survival; at 1 µM
row,SMILES,normalised cell number
1,CC(=O)OC1CCC2(C)C3CC(=O)C4(C)C(CC5OC6(CCC(C)CO6)[C@@H](C)C54)C3CC[C@H]2C1 (stereo partly specified),1.05
2,COC(=O)C1O[C@H](OCc2ccccc2)[C@@H](OC(=O)c2ccccc2)[C@@H](OC(=O)c2ccccc2)C1O (stereo partly specified),1.18
3,C=C1C(=O)O[C@@H]2C(=O)O[C@@H](CCCCCCCC)[C@H]12,1.04
4,CO[C@H]1OC2COC(c3ccccc3)OC2[C@H](OCc2ccccc2)[C@@H]1OCc1ccccc1 (stereo partly specified),1.15
5,CCN1CCN(c2c(F)cc3c(=O)c(C(=O)O)cn4c3c2OC[C@@H]4C)CC1,1.34
6,O=C1C[C@@H]2[C@H](Br)[C@@H](O)C[C@@H]2O1,1.24
7,COC(=O)C[C@@H]1C2(C)C(=O)C3CC4(OC3(O)C1(C)C)C1=CC(=O)O[C@@H](c3ccoc3)[C@]1(C)CCC42 (stereo partly specified),0.91
8,COc1cc(O)c2c(c1C)C(C(C)=O)COC2=O (stereo unspecified),0.32
9,O=C(O)C1O[C@@H](O)[C@@H](O)[C@@H](O)C1O (stereo partly specified),1.22
10,CC(C)(C)Oc1c(F)c(F)nc(F)c1Cl,0.78
11,C=C(C)n1cc(C(=O)OC)c(=O)c2cc(F)c(F)c(OC)c21,0.99
12,COc1ccc(-c2oc3ccccc3c(=O)c2OC)cc1,1.18
13,C=CCOC(=O)N1C(=O)O[C@H]2C(OC(C)=O)C(COC(C)=O)O[C@H](Sc3ccc(C)cc3)[C@H]21 (stereo partly specified),1.08
14,COC(=O)CC1C(C)(C)C(OC(C)=O)[C@@H]2[C@@H](OC(C)=O)[C@]34O[C@@]2(O)C1(C)C3CC[C@]1(C)C4=CC(=O)O[C@H]1c1ccoc1 (stereo partly specified),0.89
15,O=C(NCC1O[C@@H](OC2C(NC(=O)c3ccccc3)C[C@@H](NC(=O)c3ccccc3)[C@H](OC3OC(COS(=O)(=O)O)[C@@H](OS(=O)(=O)O)[C@H](NC(=O)c4ccccc4)[C@H]3OS(=O)(=O)O)[C@H]2OS(=O)(=O)O)[C@H](OS(=O)(=O)O)[C@@H](OS(=O)(=O)O)C1OS(=O)(=O)O)c1ccccc1 (stereo partly specified),0.96
16,COC(=O)c1c[nH]c2c(OC)c(F)c(F)cc2c1=O,1.06
17,COc1cc2c(c3oc4ccccc4c(=O)c13)[C@@H]1C=CO[C@@H]1O2,0.44

# Same assay, conditions: PC-3E GFP / TEM4-18 mCherry co-culture, imaging cell counts; measured here: mesenchymal TEM4-18 mCherry cell survival; at 1 µM
row,SMILES,normalised cell number
1,C/C=C/[C@@H]1C=C[C@@H]2C[C@H](C)CC[C@H]2[C@]1(C)/C(O)=C1\C(=O)[C@H](CO)N(C)C1=O,1.01
2,CCCC1=CC(=O)[C@H](O)[C@H]1O,1.02
3,COc1cc(/C=C/C(=O)/C=C(O)/C=C/c2ccc(O)c(OC)c2)ccc1O,1.06
4,O=C1N=NC(=O)N1c1ccccc1,1.03
5,C/C=C/c1cc2c(c(=O)o1)C(=O)[C@@H](O)[C@H](C)O2,0.92
6,COC(=O)CNC(=O)c1ccc([C@H](O)c2ccccc2)cn1,0.87
7,O=c1c(O)c(-c2ccc(O)c(O)c2)oc2c(O[C@@H]3O[C@H](CO)[C@H](O)[C@@H](O)[C@H]3O)c(O)cc(O)c12,1.01
8,O=c1c(O)cccc2cc(O)c(O)c(O)c12,1.02
9,COC(=O)C[C@@H]1C2(C)C(=O)[C@@H](CC3C2CC[C@]2(C)C3CC(=O)O[C@H]2c2ccoc2)[C@H](OC(C)=O)C1(C)C (stereo partly specified),0.95
10,COC(=O)[C@H](Cc1ccccc1)NC(=O)/C(=C1\OC(=O)C(c2ccccc2)=C1O)c1ccccc1,0.9
11,CCC(C)[C@H]1O[C@]2(CC[C@@H]1C)C[C@@H]1C[C@@H](C/C=C(\C)[C@@H](OC3C[C@H](OC)C(O[C@H]4C[C@H](OC)[C@@H](O)[C@H](C)O4)[C@H](C)O3)[C@@H](C)/C=C/C=C3\COC4[C@H](O)C(C)=C[C@@H](C(=O)O1)[C@]34O)O2 (stereo partly specified),0.97
12,CC/C=C1C=C(/C=C/CO)C(=O)O/1,1.06
13,C=C1C(=O)OC(C(=O)OC)C1CCCCCCCC(C)O (stereo unspecified),1.18
14,Oc1ccc(Oc2cnc3ccc(Cl)cc3n2)cc1,1.05
15,C[C@H]1CC[C@@H](C(C)(C)O)CC2=C1CC[C@@H]2C,0.91
16,CC1OC(O[C@H]2/C=C/C=C/C=C/C=C/C=C/C=C/C=C/[C@H](C)[C@@H](O)[C@@H](C)[C@H](C)OC(=O)CC(O)CC(O)CCC(O)C(O)CC(O)C[C@]3(O)C[C@H](O)C(C(=O)O)C(C2)O3)C(O)[C@@H](N)C1O (stereo partly specified),1.18
17,NC(=O)C[C@H](NC(=O)OCc1ccccc1)C(=O)O,1.08
18,COc1c(F)c(F)cc2c(=O)c(C(=O)NO)cn(C3CC3)c12,1.04
19,CC(CCC(=O)O)[C@H]1CCC2C3CC[C@@H]4CCCC[C@]4(C)C3CC[C@@]21C (stereo partly specified),1.04
